The record followed here is the antibiotic and cytotoxicity screens of Wong et al. (2023).

SMILES strings stand for the structures. Out of some 39,000 compounds screened, about 1,500 (3.8%) were called active. Shown is part of a subset that was picked to be rich in actives.

For this test, the system named is HSkMC (human skeletal muscle cells). The test is described as follows: cytotoxicity call (relative viability < 0.9). The conditions noted are these: 10 µM.
Consider `COc1ccc(NC(=O)N(C)C[C@@H]2Oc3c(NC(=O)c4cc(C)nn4C)cccc3C(=O)N([C@H](C)CO)C[C@H]2C)cc1`, for which the cytotoxicity call was “inactive”.

For `CN(Cc1ccc(/C=C/C(=O)Nc2ccc(-c3cccs3)cc2N)cc1)CC12CC3CC(CC(C3)C1)C2`, the cytotoxicity call is “inactive”.

In the case of `O=C(Nc1ncc(SCCN2CCCC2)s1)[C@]1(c2ccc(S(=O)(=O)C3CC3)cc2)C[C@H]1C1CCCCC1`, the cytotoxicity call was “active”.

For the molecule `C[C@@H]1CN([C@H](C)CO)C(=O)c2cc(NC(=O)NC3CCCCC3)ccc2O[C@@H](C)CCCCO[C@@H]1CN(C)CC1CCCCC1`, the cytotoxicity call was “inactive”.

Regarding `C[C@@H]1CN([C@@H](C)CO)C(=O)Cc2cc(NS(=O)(=O)c3ccc(Cl)cc3)ccc2O[C@H]1CN(C)Cc1ccc(-c2ccccc2)cc1`, the cytotoxicity call is “active”.

As for `C[C@@H]1CN([C@H](C)CO)C(=O)c2cc(NC(=O)Cn3cnnn3)ccc2O[C@@H]1CN(C)S(C)(=O)=O`, the cytotoxicity call is “inactive”.

As to `COc1ccc(C(=O)C=Cc2ccccc2)cc1`, the cytotoxicity call was “inactive”.

As to `C[C@@H]1CN([C@@H](C)CO)C(=O)c2cc(NS(=O)(=O)c3ccc(Cl)cc3)ccc2O[C@@H](C)CCCCO[C@H]1CN(C)Cc1ccc(C(F)(F)F)cc1`, the cytotoxicity call is “active”.

As to `O=C1O[C@@H](c2ccccc2)[C@@H](c2ccccc2)N2[C@@H](c3ccc(OCCO)cc3)[C@]3(C(=O)Nc4ccc(C#CC5=CCCCC5)cc43)[C@@H](C(=O)NC[C@H](O)c3ccccc3)[C@H]12`, the cytotoxicity call was “inactive”.

Regarding `C[C@H](CO)N1C[C@H](C)[C@H](CN(C)C(=O)NC2CCCCC2)Oc2ccc(NS(=O)(=O)c3cn(C)cn3)cc2CC1=O`, the cytotoxicity call is “inactive”.

With `C[C@H](CO)N1C[C@H](C)[C@H](CN(C)CC2CCCCC2)Oc2c(NC(=O)Nc3ccc(F)cc3)cccc2C1=O`, the cytotoxicity call was “inactive”.

In the case of `CC(=O)NCCn1cccc1`, the cytotoxicity call is “inactive”.

For the molecule `CCCC[P+](CCCC)(CCCC)Cc1ccc(NC(=O)[C@H](Cc2ccc3ccccc3c2)N/C(=N/C2CCCCC2)NC2CCCCC2)cc1`, the cytotoxicity call is “inactive”.

For `CC(C)N(CCOc1c(Br)cc(/C=C/C(=O)NCCCOc2c(Br)cc(CCN(C)C)cc2Br)cc1Br)C(C)C`, the cytotoxicity call was “active”.

With `Cc1ccc(S[C@]2(C(=O)NCc3ccccc3)CC(=O)N(Cc3cc(C(F)(F)F)cc(C(F)(F)F)c3)[C@@H]2c2ccc(CO)cc2)cc1`, the cytotoxicity call is “inactive”.

On to `Cc1ccc(S(=O)(=O)Nc2ccc3c(c2)C(=O)N([C@@H](C)CO)C[C@@H](C)[C@@H](CN(C)C(=O)NC2CCCCC2)OCCCC[C@H](C)O3)cc1`, for which the cytotoxicity call is “inactive”.

Consider `C[C@H]1CCCCO[C@H](CN(C)Cc2ccc(Cl)c(Cl)c2)[C@@H](C)CN([C@@H](C)CO)C(=O)c2cc(NS(=O)(=O)c3ccccc3)ccc2O1`, for which the cytotoxicity call is “inactive”.

As for `Cc1ccc(S(=O)(=O)N(C)C[C@H]2Oc3cc(C#Cc4ccncc4)ccc3S(=O)(=O)N([C@H](C)CO)C[C@@H]2C)cc1`, the cytotoxicity call was “inactive”.
